Results filed as inconclusive are left out. A structure can be active in one record and inactive in another. The source made the active and inactive calls. The call rests on the fitted dose curve; in most records, active means well fitted curve in the direction sought with a large enough effect; inconclusive means small, poorly fitted or top-dose-only effect, or another doubt; inactive means no such curve, though single readings can be large; an effect the other way counts as inactive or inconclusive. Non-standard residues stand in square brackets, D forms with d. Residues, ends and D or L forms follow the SMILES beside them. *: point of attachment. Benzoyl(4-tBu) = CC(C)(C)c1ccc(C(=O)*)cc1; Lys(Et2) = CCN(CC)CCCC[C@H](N)C(=O)O
Legend:
[1] = BET inhibitor-based combinations targeting novel dependencies in MECOM-rearranged (r) AML: SET-2 cell line (AID 2202231); conditions: SET-2 AML cells viability, CellTiter-Glo luminescence, 48 h; viability: stronger effect = lower value, concentration not given here; further: nearly all actives have a fitted effect of over 35% in size;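 on viability: plate controls were DMSO treated cells for no effect and wells without cells for full effect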
Method in brief: (§1)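 Luminescent ATP readout (CellTiter-Glo) after 48 hr drug exposure gives viability. Curves span 11 concentrations and are normalized to DMSO and empty wells. Activity is reported as area under the curve and its Z-transform within each cell line.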

[2] = BET inhibitor-based combinations targeting novel dependencies in MECOM-rearranged (r) AML: OCI-AML3 cell line (AID 2202232); conditions: CellTiter-Glo luminescence, 48 h; Potency: OCI-AML3 viability; series mostly up to 46 µM; further: nearly all actives have a fitted effect of over 35% in size
Method in brief: as §1

[3] = BET inhibitor-based combinations targeting novel dependencies in MECOM-rearranged (r) AML: MV-4-11 cell line (AID 2202233); conditions: MV-4-11 AML viability, CellTiter-Glo luminescence, 48 h; series mostly up to 46 µM; further: nearly all actives have a fitted effect of over 45% in size
Method in brief: (§2)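 Luminescent ATP readout (CellTiter-Glo, 15 min at room temperature) after 48 hr drug exposure gave viability. Dose-response curves, normalized to DMSO and empty-well controls, were summarized as area under the curve and its mean-centred Z-score.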

[4] = BET inhibitor-based combinations targeting novel dependencies in MECOM-rearranged (r) AML: HNT-34 cell line (AID 2202234); conditions: HNT-34 AML viability, CellTiter-Glo luminescence, 48 h; series mostly up to 46 µM; further: nearly all actives have a fitted effect of over 35% in size
Method in brief: as §2

[5] = BET inhibitor-based combinations targeting novel dependencies in MECOM-rearranged (r) AML: UCSD-AML1 cell line (AID 2202235); conditions: UCSD-AML1 AML cells viability, CellTiter-Glo, 48 h; series mostly up to 46 µM; further: nearly all actives have a fitted effect of over 40% in size
Method in brief: as §2

[6] = BET inhibitor-based combinations targeting novel dependencies in MECOM-rearranged (r) AML: AML-191 cell line (AID 2202236; further: nearly all actives have a fitted effect of over 35% in size); conditions: AML-191 viability, CellTiter-Glo luminescence, 48 h; series mostly up to 46 µM
Method in brief: as §1

[7] = molecular target: Retinaldehyde dehydrogenase 3 (Homo sapiens) (UniProt P47895); assay: qHTS for Inhibitors of the Aldehyde Dehydrogenase Family (ALDH1A3) Primary screen (AID 2061315); conditions: ALDH inhibition qHTS; series mostly up to 56 µM
[8] = molecular target: Aldehyde dehydrogenase 1A1 (Homo sapiens) (UniProt P00352); assay: qHTS for Inhibitors of the Aldehyde Dehydrogenase Family (ALDH1A1) Confirmatory screens (AID 2061316); conditions: ALDH inhibition qHTS; series mostly up to 47.3 µM; further: nearly all actives have a fitted effect of over 65% in size
[9] = BET inhibitor-based combinations targeting novel dependencies in MECOM-rearranged (r) AML: AML-194 cell line (AID 2202237; further: nearly all actives have a fitted effect of over 40% in size); conditions: AML-194 (MECOM-r AML) viability, CellTiter-Glo, 48 h; series mostly up to 46 µM
Method in brief: as §1
Potency means the concentration at half of the fitted maximal effect.

## CN1C(N)=N[C@](C)(c2cc(NC(=O)c3ccc(F)cn3)ccc2F)CS1(=O)=O
[1]
  viability: 121% (inactive)
[2]
  Potency: inactive
[3]
  Potency: inactive
[4]
  Potency: inactive
[5]
  Potency: inactive
[6]
  Potency: inactive

## CC1=C2[N-][C@H]([C@H](CC(N)=O)[C@@]2(C)CCC(=O)NC[C@@H](C)OP(=O)([O-])O[C@H]2[C@@H](O)[C@@H](n3cnc4cc(C)c(C)cc43)O[C@@H]2CO)[C@]2(C)N=C(C(C)=C3N=C(C=C4N=C1[C@@H](CCC(N)=O)C4(C)C)[C@@H](CCC(N)=O)[C@]3(C)CC(N)=O)[C@@H](CCC(N)=O)[C@]2(C)CC(N)=O.O.[Co+2]
[1]
  viability: 95.1% (inactive)

## CN1CCN(c2ccc(Nc3ncc4cc(C#N)c(=O)n(C5CCCC5)c4n3)cc2)CC1
[1]
  Potency: 1180 nM (active)
[2]
  Potency: 105 nM (active)
[3]
  Potency: 186 nM (active)

## C[C@H]1COCCN1c1cc(C2(S(=O)(=O)C3CC3)CC2)nc(-c2ccc(NC(=S)NCCO)cc2)n1
[1]
  Potency: 417 nM (active)
[2]
  Potency: 833 nM (active)
[3]
  Potency: 93.4 nM (active)
[4]
  Potency: 105 nM (active)
[5]
  Potency: 0.0105 µM (active)

## CN(CC(=O)Nc1ccc(N2CCOCC2)cc1)Cc1cccc2ccccc12
[7]
  Potency: inactive
[8]
  Potency: 11300 nM (active)

## Cc1ccc(NC(=O)Nc2nnc(Sc3ncnc4cc(OCCCN5CCOCC5)ccc34)s2)cc1
[1]
  viability: 111% (inactive)
[2]
  Potency: 14800 nM (active)
[3]
  Potency: 16.6 nM (active)
[4]
  Potency: 14800 nM (active)

## Nc1nccn2c(C3CCC(C(=O)O)CC3)nc(-c3cc4cccc(Cl)c4[nH]3)c12 (configuration not stated)
[7]
  Potency: inactive
[3]
  Potency: 2350 nM (active)
[4]
  Potency: 1480 nM (active)
[5]
  Potency: 1.05 µM (active)

## O=C(NOCCO)c1cc(CN2OCCCC2=O)c(F)c(F)c1Nc1ccc(I)cc1F
[1]
  viability: 70.8% (inactive)

## COc1ccc(-c2cc(C(O)C3CCCCN3)c3ccccc3n2)cc1 (configuration not stated)
[7]
  Potency: inactive
[1]
  Potency: 14800 nM (active)
[2]
  Potency: 20900 nM (active)
[3]
  Potency: 2950 nM (active)
[4]
  Potency: 13200 nM (active)
[5]
  Potency: 9.34 µM (active)
[6]
  Potency: 14800 nM (active)
[9]
  Potency: 11800 nM (active)

## COc1ncc(-c2ccc3nccc(-c4ccnnc4)c3c2)cc1NS(=O)(=O)c1ccc(F)cc1F
[1]
  Potency: 332 nM (active)
[2]
  Potency: 83.3 nM (active)
[3]
  Potency: 105 nM (active)
[4]
  Potency: 263 nM (active)
[5]
  Potency: 0.0372 µM (active)

## COc1nc(N)nc2c1ncn2C1OC(CO)C(O)C1O (configuration not stated)
[1]
  viability: 114% (inactive)
[2]
  Potency: inactive
[3]
  Potency: inactive

## Cc1ccc(NC(=O)c2ccc3c(c2)OCCO3)cc1NC(=O)c1ccc2nc(OCCN3CCCC3)ccc2c1
[1]
  Potency: 144 nM (active)
[2]
  Potency: 257 nM (active)
[3]
  Potency: 91 nM (active)
[4]
  Potency: 45.6 nM (active)
[5]
  Potency: 0.129 µM (active)
[6]
  Potency: 162 nM (active)

## CCOC(=O)C1=CCCCC1S(=O)(=O)Nc1ccc(F)cc1Cl (configuration not stated)
[1]
  Potency: 20900 nM (active)

## CC(C)Oc1ccc(-c2nc(-c3cccc4c3CC[C@@H]4NCCO)no2)cc1C#N
[1]
  viability: 97.4% (inactive)

## CN(Cc1ccccc1)C(=O)c1ccc(S(=O)(=O)Nc2ccccc2)cc1
[7]
  Potency: inactive
[1]
  viability: 103% (inactive)
[2]
  Potency: inactive
[5]
  Potency: inactive
[6]
  Potency: inactive
[9]
  Potency: inactive

## CC(C)NCCCn1c(Sc2cc(Cl)cc(Cl)c2)nc2c(N)ncnc21
[1]
  viability: 98.3% (inactive)
[2]
  Potency: 10500 nM (active)
[3]
  Potency: 14800 nM (active)

## CC1Oc2cc(cnc2N)-c2c(nn(C)c2C#N)CN(C)C(=O)c2ccc(F)cc21 (configuration not stated)
[1]
  viability: 105% (inactive)

## CN(C)c1ccc(Nc2nc(N)n(C(=O)c3c(F)cccc3F)n2)cc1
[7]
  Potency: 14100 nM (active)
[1]
  Potency: 18600 nM (active)
[2]
  Potency: 23500 nM (active)
[3]
  Potency: 4170 nM (active)
[4]
  Potency: 14800 nM (active)
[5]
  Potency: 2.63 µM (active)
[6]
  Potency: 18600 nM (active)

## Cc1[nH]c(/C=C2\C(=O)Nc3ccccc32)c(C)c1CCC(=O)O
[1]
  viability: 83.1% (inactive)
[2]
  Potency: 20900 nM (active)
[3]
  Potency: 13200 nM (active)

## C[C@H]1CC2[C@@H]3CCC4=CC(=O)C=C[C@]4(C)[C@@]3(F)[C@@H](O)C[C@]2(C)[C@@]1(O)C(=O)CO (some centres not stated)
[1]
  viability: 115% (inactive)
[2]
  Potency: inactive
[3]
  Potency: inactive
[4]
  Potency: inactive

## C/C=C(/C)C(=O)O[C@H]1C(C)=CC23C(=O)C(C=C(CO)[C@@H](O)[C@]12O)[C@H]1[C@@H](C[C@H]3C)C1(C)C (some centres not stated)
[1]
  Potency: 7420 nM (active)
[2]
  Potency: 5.3 nM (active)
[3]
  Potency: 52.5 nM (active)

## CN(C)c1ccc(-c2nc3ncc(Cl)c(N4CCN(CC(=O)Nc5nccs5)CC4)c3[nH]2)cc1
[7]
  Potency: inactive
[1]
  viability: 105% (inactive)
[2]
  Potency: 1620 nM (active)
[3]
  Potency: 723 nM (active)

## C[C@H](O)[C@@H]1C(=O)N2C(C(=O)O)=C(S[C@@H]3CN[C@H](CNS(N)(=O)=O)C3)[C@@H](C)[C@@H]12
[7]
  Potency: inactive
[1]
  viability: 118% (inactive)
[2]
  Potency: inactive
[4]
  Potency: inactive
[5]
  Potency: inactive
[6]
  Potency: inactive
[9]
  Potency: inactive

## Cn1cc(/C=C2\C(=O)Nc3cccnc32)c2ccccc21
[1]
  viability: 86.8% (inactive)

## C=CC(=O)N1C[C@H](Nc2ncnc3[nH]ccc23)CC[C@@H]1C
[1]
  viability: 94.9% (inactive)

## CC1(C)C(N(O)C(=O)Nc2ccc(Cl)cc2)N(c2ccc(Cl)cc2)C(=O)N1CC(=O)N/N=C/C=C/c1ccc([N+](=O)[O-])o1 (configuration not stated)
[1]
  Potency: 20900 nM (active)
[2]
  Potency: 3320 nM (active)
[3]
  Potency: 4680 nM (active)
[4]
  Potency: 13200 nM (active)

## FC(F)(F)c1ccccc1-c1nc(NCc2ccc(-c3ccc(Cl)c(Cl)c3)cc2)c2ccccc2n1
[7]
  Potency: inactive
[8]
  Potency: 20100 nM (active)

## NS(=O)(=O)c1ccc(S(=O)(=O)Nc2cccc3c(Cl)c[nH]c23)cc1
[1]
  Potency: 14800 nM (active)
[2]
  Potency: 2950 nM (active)
[3]
  Potency: 590 nM (active)
[4]
  Potency: 1320 nM (active)
[5]
  Potency: 2.35 µM (active)

## C=CCNC1=C2CC(C)CC(OC)C(O)C(C)/C=C(\C)C(OC(N)=O)C(OC)/C=C/C=C(\C)C(=O)NC(=CC1=O)C2=O (configuration not stated)
[1]
  Potency: 8330 nM (active)
[2]
  Potency: 662 nM (active)
[3]
  Potency: 166 nM (active)
[4]
  Potency: 3320 nM (active)
[5]
  Potency: 1.32 µM (active)

## Cn1nccc1Nc1nccc(-c2cc3c(s2)C(C)(C)N(CCN2CCOCC2)C3=O)n1
[1]
  viability: 105% (inactive)
[2]
  Potency: 1320 nM (active)
[3]
  Potency: 4170 nM (active)
[4]
  Potency: 6610 nM (active)

## N#C/C(=C\c1ccc(O)c(O)c1)C(=O)NCc1ccccc1
[1]
  Potency: 14800 nM (active)
[2]
  Potency: 5900 nM (active)
[3]
  Potency: 14800 nM (active)

## CNC(=O)Cn1cc(-c2ccc3c(c2)C(F)CC32NC(=O)N(CC(=O)N(Cc3ccc(F)cc3)[C@@H](C)C(F)(F)F)C2=O)cn1 (some centres not stated)
[1]
  Potency: 3720 nM (active)
  viability: 103% (inactive)
[3]
  Potency: 11800 nM (active)
[4]
  Potency: 74.2 nM (active)
[5]
  Potency: 118 nM (active) and inactive
[6]
  Potency: inactive
[9]
  Potency: inactive

## CCN(CC)CCCC[C@H](NC(=O)[C@H](CC(C)C)NC(=O)[C@H](C)NC(=O)[C@H](Cc1ccccc1)NC(=O)c1ccc(C(C)(C)C)cc1)C(=O)N[C@@H](CO)C(=O)OC ({Benzoyl(4-tBu)}-FAL[Lys(Et2)]S-OMe)
[1]
  viability: 71.5% (inactive)
[2]
  Potency: inactive
[3]
  Potency: inactive
[4]
  Potency: inactive
[5]
  Potency: inactive
[6]
  Potency: inactive
[9]
  Potency: inactive

— PubChem BioAssay (NCATS)
